Rows were chosen to be rich in hits. Some 2% of all compounds tested hit in one or more screens of this group.
TDP-43 yeast inh = TDP-43 toxicity inhibition in yeast. TDP-43 expressing yeast growth rescue, BacTiter-Glo, 24 h. Potency, µM (series often up to 46.1 µM), for inactives: at the highest dose growth rescue (activation), hits mostly activators. 410,000 tested, 1.8% active; also: % of control where 0% means no effect; nearly all actives have a fitted effect of over 50% in size
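Galactose-induced TDP-43 yeast, OD600=0.02, compound pinned; 24 hr, 30 deg C; BacTiter-Glo luminescence for growth. Inhibitors of TDP-43 toxicity read as activators.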
Rango-impB inh = Rango-importin beta binding inhibition; Q14974; Rango CFP/YFP FRET sensor + importin beta, 45 min; Potency, µM (top dose mostly 92.2 µM), for inactives: top-dose inhibition of complex formation; 340,000 tested, 0.031% active; calls by dose curve;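 also: 0% = DMSO wells and 100% = buffer wells lacking importin beta; nearly all actives have a fitted effect of over 15% in size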
Target sequence (Q14974 whole entry, looked up): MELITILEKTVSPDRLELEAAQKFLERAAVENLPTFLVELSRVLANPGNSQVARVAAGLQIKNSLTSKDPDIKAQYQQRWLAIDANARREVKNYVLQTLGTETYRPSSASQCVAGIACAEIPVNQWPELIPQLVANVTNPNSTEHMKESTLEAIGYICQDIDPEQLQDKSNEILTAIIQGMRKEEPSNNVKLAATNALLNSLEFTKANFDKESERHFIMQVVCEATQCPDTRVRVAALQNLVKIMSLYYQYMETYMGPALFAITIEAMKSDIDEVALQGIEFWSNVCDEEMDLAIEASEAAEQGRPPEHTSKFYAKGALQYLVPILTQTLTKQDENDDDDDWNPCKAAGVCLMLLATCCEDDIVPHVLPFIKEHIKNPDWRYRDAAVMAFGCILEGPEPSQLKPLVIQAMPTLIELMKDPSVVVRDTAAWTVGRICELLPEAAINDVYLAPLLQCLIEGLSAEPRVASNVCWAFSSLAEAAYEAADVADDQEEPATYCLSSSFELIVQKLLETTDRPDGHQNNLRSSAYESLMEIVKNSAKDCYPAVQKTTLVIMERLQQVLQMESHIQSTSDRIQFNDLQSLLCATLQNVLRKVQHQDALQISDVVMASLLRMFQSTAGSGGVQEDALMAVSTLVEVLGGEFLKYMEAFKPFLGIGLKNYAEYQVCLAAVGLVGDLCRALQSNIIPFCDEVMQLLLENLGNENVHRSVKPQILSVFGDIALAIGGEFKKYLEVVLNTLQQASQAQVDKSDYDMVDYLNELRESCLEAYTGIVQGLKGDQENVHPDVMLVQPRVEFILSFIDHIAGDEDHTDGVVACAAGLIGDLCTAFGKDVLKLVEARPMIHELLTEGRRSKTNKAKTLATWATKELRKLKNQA
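FRET biosensor (snurportin 1 IBB flanked by EYFP and cerulean), 50 nM, with compound 5 min, then 0.125 microM importin beta in PBS, 1 mM DTT, 0.02% Tween-20, 0.1% BSA. CFP/YFP ratio read after 45 min at room temperature; pre-read flags interference.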
Rango release inh = prevents RanGTP from dissociating the Rango-importin beta complex; Biochemical FRET Rango-importin beta, RanGTP-induced dissociation; Potency, µM (titrated, usually from 46.1 µM), for inactives: at the highest dose activity change, negative = inhibition; 340,000 tested, 0.071% active; O95149+P62826; AID 540253; calls by dose curve; also: % of control where 0% means no effect; nearly all actives have a fitted effect of over 45% in size
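Rango/importin beta premix (0.1/0.25 uM final), PBS + 1 mM DTT + 0.02% Tween-20 + 0.1% BSA; cpd 5 min RT; FRET pre-read; + RanGTP-RCC1 (0.6 uM Ran, 2 mM GTP, 0.2 uM RCC1); 45 min RT; FRET post-read, ex 430, em 486/530 nm.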
S-ASM inh = inhibitors of human secretory acid sphingomyelinase; placental ASM, HMU-PC fluorogenic substrate, 60 min; Potency, µM (highest dose often 57.5 µM), without a hit: at the top dose activity change, negative = inhibition, hits mostly inhibitors; 340,000 tested, 0.006% active; P17405
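Fluorogenic HMU-PC substrate (9 uM final) is turned over by placental ASM in 60 min at 37 C after a 10 min compound preincubation. Reaction ended by alkaline stop (pH 10), with fluorescence read at 386/447 nm.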
aSyn yeast inh = rescues yeast growth from alpha-synuclein toxicity; 370,000 tested, 0.14% active; Yeast expressing alpha-synuclein, growth rescue, BacTiter-Glo, 24 h; Potency, µM (series often up to 46.1 µM), inactives show at the highest dose growth rescue (activation), hits mostly activators; AID 652106; also: % of control where 0% means no effect; nearly all actives have a fitted effect of over 65% in size
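Readout is rescue of growth in alpha-synuclein-expressing yeast, so inhibitors of toxicity appear as activators. Growth after 24 hr at 30 deg C in galactose medium is quantified by luminescence.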
Abeta rescue = compounds reversing amyloid beta toxicity in yeast | 410,000 tested, 0.063% active | yeast expressing A-beta42, growth rescue, OD600, 48 h; response scale: 0% DMSO, 100% iron-clioquinol control | AID 1347071 | Potency, µM (series often up to 46.1 µM), actives largely listed as activators; also: nearly all actives have a fitted effect of over 55% in size
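Growth rescue measured by 600 nm absorbance after 48 h yeast culture at 30 C with compound. Values normalized between DMSO and an equimolar ferric chloride plus clioquinol control.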
* = called active by the depositor; i = inactive; ? = inconclusive; . = no result given; [ ] = remark or other dose. Unless noted, calls follow the shape of the dose curve; as a rule, active = well fitted curve in the direction sought with a large enough effect; inconclusive = small, poorly fitted or top-dose-only effect, or another doubt; inactive = no such curve, though single readings can be large; an effect the other way counts as inactive or inconclusive. Potency is read from the fitted curve at half-maximal effect.

SMILES	TDP-43 yeast inh	Rango-impB inh	Rango release inh	S-ASM inh	aSyn yeast inh	Abeta rescue
O=C(CNC(=O)c1ccccc1)OCCOc1cccc(Cl)c1	24%	-3%	15%	2%	13%	i
O=C(COC(=O)c1cccc(Oc2ccccc2)c1)NCc1ccco1	16µM*	5%	-12%	-9%	16%	?
O=C(NCCCOc1ccc([N+](=O)[O-])cc1Cl)OCc1ccccc1	16µM*	-3%	-17%	-9%	?	i
Nc1nonc1-c1noc(-c2ccccc2Br)n1	13µM*	0%	6%	0%	1%	i
Cc1noc(-c2ccc(NC(C)c3ccccc3)c([N+](=O)[O-])c2)n1 (stereo not given)	?	.	.	.	.	i
CCN(CC)c1c([N+](=O)[O-])c(=O)n(C)c2ccccc12	-7%	1%	1%	0%	18%	i
COc1cc(C(=O)Sc2ccc(C)cc2)cc(OC)c1OC	28µM*	0%	-1%	-6%	-21%	i
Cc1nc2ccccc2cc1OCc1ccccc1	18µM*	1%	-3%	-3%	3%	i
COCCCNc1nc2ccccc2nc1NS(=O)(=O)c1cc(Cl)ccc1Cl	22µM*	0%	3%	-13%	5%	i
COc1ccc([N+](=O)[O-])cc1NC1CCCCC1	20µM*	7%	-5%	-19%	-20%	i
COc1ccc([C@H]2CC(=O)C=C(c3cccc(Br)c3)C2)cc1OC	35µM*	-1%	10%	-10%	15%	i
COc1ccc(C2C(C(=O)Nc3ccccc3)=C(C)Nc3nc(-c4ccc(Cl)cc4)nn32)cc1 (stereo not given)	13%	.	.	.	.	i
O=C(Nc1c(C(=O)N2CCN(c3ccccc3F)CC2)oc2ccccc12)c1cccc(F)c1	9%	.	.	.	.	i
COc1cc2c(cc1OC)C(c1ccc(Cl)cc1)N(c1ccc(C)c(F)c1)C(=O)C2 (stereo not given)	35µM*	.	.	.	.	i
Clc1ccc(-c2csc3ncnc(Sc4nnnn4-c4ccccc4)c23)cc1	.	.	.	.	-14%	.
CCCC[C@@H]1Cc2[nH][nH]c(=O)c2[C@H](c2ccc(C(C)C)cc2)O1	20µM*	.	.	.	-20%	i
CC(=O)c1ccc(NC(=O)Cn2c(-n3nc(C)cc3C)nc(C)c(C)c2=O)cc1	27%	.	.	.	.	i
Cc1cc(C)c2c(/C=C/c3ccc(N(C)C)cc3)ccnc2c1	.	.	.	.	-10%	.
COc1ccc2c(c1)CC(C(=O)Nc1ccc(Br)c(C)c1)CO2 (stereo not given)	20%[9.22 µM]	.	.	.	.	i
O=C1CSC(=S)N1c1cccc(Br)c1	14µM*	0%	-2%	0%	1%	i
Cn1ncc(C(=O)Nc2ccc(OC(F)(F)F)cc2)c1-n1cccc1	13µM*	-1%	-7%	-6%	9%	i
O=[N+]([O-])c1ccc(Nc2ccc(F)cc2)nc1	22%	1%	-14%	-4%	-17%	i
S=C(NCC1CCCO1)c1ccc(Br)cc1 (stereo not given)	11µM*	0%	16%	-3%	-8%	i
CN(Cc1ccccc1)c1ncnc2c1cnn2-c1ccccc1	?	0%	10%	-4%	11%	i
CNc1ncnc(Sc2ccc(Cl)cc2)c1[N+](=O)[O-]	-6%	3%	2%	-4%	-4%	i
O=C(c1cccc(F)c1)N1CCN(c2cccc(C(F)(F)F)c2)CC1	14µM*	-4%	-21%	-7%	12%	i

Screening results from PubChem.
